# Pf Dd2 growth: Plasmodium falciparum Dd2 growth inhibition; P. falciparum Dd2 growth, SYBR Green, 72 h; Potency, µM (top dose mostly 28.9 µM), without a hit: top-dose activity, negative = inhibition, actives largely listed as inhibitors; hit rate 4.3% among 120,000; AID 1347417; active = well fitted inhibition curve with a large enough effect;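 note: plate controls were DMSO vehicle for no effect and reference drug for full effect; nearly all actives have a fitted effect of over 65% in size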
#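 Readout: SYBR Green fluorescence, 485 nm excitation, 535 nm emission, after ~16 h lysis at 37C. Before that, Dd2-infected red cells (2.5% hematocrit) grew 72 h with compound, 29 uM top final concentration.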
# An asterisk follows results filed as active; i = inactive; [ ] = another dose, or the depositor's remark. This is one part of a sample in which hits are shown more often than they occur. Potency is the fitted concentration of half-maximal effect.
SMILES,Pf Dd2 growth
CC1=C[C@@H](CO)[C@H](C(C)C)C[C@H]1Cc1nnc(-c2cccnc2)o1,i
O=C(CC1=C2CCCCC2NC1=O)NC1CCCC1 (stereo not given),-18%
CC1(C(=O)NCc2cccnc2)CCCc2cnc(NCc3ccccc3)nc21 (stereo not given),i
O=C1c2c(nc(CNCc3cccc(Cl)c3)n2Cc2ccccc2)NCCN1Cc1ccccc1F,i
Fc1ccc(-c2cc(CC3(NCc4ccc5c(c4)OCO5)COC3)no2)cc1,-12%[44.1 µM]
COc1ccccc1-c1noc(-c2nnn3c2COC(c2ccc(F)cc2)C3)n1 (stereo not given),i
CCOC(=O)N1CCc2c(sc3c2c(=O)n(-c2ccc(Cl)cc2)c(=O)n3Cc2cccc(C)c2)C1,-6%
O=C(NC1CCc2nnc(C3CC3)n2CC1)C1(c2ccccc2)CC1 (stereo not given),12%
COCCn1c(C)cnc1CCNC(=O)CC(C)C,-10%
COCC1CN(C(C)=O)CC12CCN(Cc1ccccc1C(F)(F)F)CC2 (stereo not given),-24%
CC(C)c1ccc(CN2CC[C@@H]3OCC(=O)N(Cc4ccccc4)[C@H]3CC2)cc1,10µM*
O=c1c(S(=O)(=O)c2ccc(Cl)cc2)cn(Cc2ccc(F)cc2)c2ccc(F)cc12,11µM*
O=C(c1ccc(Cl)cc1)N1CC2(CCN(Cc3ccc(Cl)cc3)CC2)Cc2ccccc21,13µM*
CCCc1ccc(-c2ccc(C(=O)Oc3ccc(OCC)cc3)cc2)nc1,4%
COCCc1noc(C2Cc3ccccc3N2C(=O)NCC(C)C)n1 (stereo not given),13%[5.79 µM]
CCOc1ccc(NC(=O)C2CCN(C(=O)c3ncn4c3COC(c3ccc(F)cc3)C4)CC2)cc1 (stereo not given),i
Cc1c(CCNC(=O)c2ccc(Br)o2)sc2nc(-c3ccc(Cl)cc3)nn12,-16%
COCCNC(=O)C(=O)NCC(c1cccnc1)N1CCN(c2ccccc2F)CC1 (stereo not given),55%[0.594 µM]
O=C(NCC1Cn2cccc2C(=O)N1Cc1ccccc1)c1ccncc1 (stereo not given),-7%
Cc1ccc(Cn2cc(-c3ccncc3)cc2C(=O)O)cc1,i
O=C(c1ccsc1)N1CC(c2nnc(-c3ccncc3)o2)C2(CCOCC2)C1 (stereo not given),i
O=C1Nc2ccccc2CC12CCCN(Cc1ccncc1)C2 (stereo not given),-21%
CN(C)c1ccc(NC(=O)Cn2c(SCc3ccc(F)cc3)nc3ccncc32)cc1,i
Cc1ccc(CNC(=O)c2ccc(Cn3c(SCc4ccc(F)cc4)nc4cccnc43)cc2)o1,11µM*
CC(C)c1nc2c(c(-c3ccc(O)cc3)n1)CCN(C(=O)c1ccc(F)cc1)CC2,-6%
SMILES,Pf Dd2 growth
CCOc1ccccc1NC(=O)Cn1c(-c2ccccc2)nc(C)cc1=O,1.6µM*
CCCN(CC1CCOC1)C(=O)Cc1c(F)cccc1Cl (stereo not given),-11%[5.79 µM]
CCOc1cccc(CNc2ccc(O)cc2)c1OCc1ccccc1Cl,i[5.79 µM]
Cc1cnc(-c2ccccc2)n1C1CCCN(C(=O)c2cccn2C)C1 (stereo not given),i
COc1cccc(CC(=O)N2CCc3nnc([C@@H]4C[C@@H](O)CN4C)n3CC2)c1,6%
Cc1cc(C(=O)N2CCCn3ccnc3C2c2cnn(C)c2)n(C)n1 (stereo not given),-5%
COc1ccc(NC(=O)N2Cc3[nH]cnc3C[C@H]2c2nc(-c3ccc(OC)cc3)no2)cc1,i
CC(C)C(=O)Nc1ccc(C2(C(=O)NCc3cccs3)CCCCC2)cc1,i
CCOC(=O)c1c(NC(=O)c2ccc(S(=O)(=O)N(C)C3CCCCC3)cc2)sc2c1CCN(C(C)C)C2,11µM*
Cc1ccc(NC(=O)Cn2c(N3CCC(C)CC3)nc(C)cc2=O)c(C)c1,i
COc1ccc(CCNC(=O)Cn2cccc2-c2nc(-c3ccc(F)cc3)no2)cc1OC,i
Cc1ccc(C(=O)N2CCC3(CC2)NC(=O)N(c2ccccc2)N3)s1,-20%
O=C(NCc1ccc(F)cc1)C1CCN(C(=O)c2ncn3c2COC(c2ccc(Cl)cc2)C3)CC1 (stereo not given),1%
C=CCNC(=O)c1cnn2c1CN(C(=O)OC)CC2,8%[44.1 µM]
CC(=O)N1Cc2ccccc2CC2(CCCN2CC2CCOCC2)C1 (stereo not given),-11%
Cc1cccc(-c2noc([C@@H]3Cc4nc[nH]c4CN3C(=O)Nc3cccc(F)c3)n2)c1,13µM*
CCOC(=O)c1c(C)oc2nc(C)nc(N3CCN(c4ccccc4F)CC3)c12,3.2µM*
CN(CC(=O)N1CCc2nc3cc(-c4ccccc4)[nH]n3c(=O)c2C1)S(=O)(=O)c1cccs1,i[5.79 µM]
O=c1c2oc3ccccc3c2n(Cc2cccc(Cl)c2)c(=O)n1Cc1ccc2c(c1)OCO2,10µM*
CN1CCC(N2CCN(C(=O)CCC3CCCCC3)CC2)C1=O (stereo not given),2%
COc1ccc(-c2c(C)c3ccc(O)c(CN4CCN(CCO)CC4)c3oc2=O)cc1OC,3%
CCn1nccc1C(=O)NCCn1ccn2nc(-c3ccc(C)c(C)c3)cc2c1=O,7.9µM*
COc1ccc(C(=O)NC2CC2)c(OC2CCN(Cc3cccc(SC)c3)CC2)c1,-15%
O=C(CCC1CCCC1)N1CCC2(CC1)CC(N(Cc1ccccc1)C1CC1)CCO2 (stereo not given),13µM*
Clc1ccc(-c2noc3ncnc(N4CCCCC4)c23)cc1,18%
SMILES,Pf Dd2 growth
COc1ccc(Nc2c3c(nc4ccc(NC(=O)/C=C/c5cccc(OC)c5OC)cc24)CCCC3)cc1OC,4µM*
CN(C)c1ccc(NC(=O)Cn2cccc2-c2nc(-c3ccc4c(c3)OCO4)no2)cc1,7%
COc1ccc(OC)c(C2=NOC(C(=O)O)C2)c1 (stereo not given),-15%
COc1ccc(-c2cnc([C@@H]3COCCN3Cc3ccc(C)cc3)[nH]2)cc1,i
COc1ccc(Br)cc1[C@@H]1Nc2ccc(C(=O)O)cc2[C@@H]2C=CC[C@@H]21,8%
COc1ccc(-c2ccnc3nc(C4CC4)nn23)c(F)c1,i
CC(C)NC(=O)Cc1ccc(N(Cc2ccc(F)cc2)C(=O)c2ccco2)cc1,i
Cc1ccc(C(=O)Nc2ccc(F)cc2)cc1S(=O)(=O)N1CCOCC1,i
OCc1ccc(-c2cc(-c3ccncc3)c3cncn3c2)cc1,-6%[44.1 µM]
CCn1ncc(C(=O)N[C@@H]2CN(c3ccccn3)C[C@H]2CN(C)C)c1C,16%
c1ccc(COc2ccc(CN3CCSCC3)cc2)nc1,-1%
O=C1COc2ccc(NS(=O)(=O)c3cccc(Cl)c3)cc2CN1C1CCCc2ccccc21 (stereo not given),i
Cc1ccc(N2CCN(S(=O)(=O)c3ccc(Cl)c4ccccc34)CC2)c(C)c1,17%
COc1ccccc1CC(=O)N1CCC2(CC1)c1nccn1-c1ccccc1CN2C,11%[5.79 µM]
COc1cc(=O)n2c(c1C(=O)Nc1ccc(C)cc1)CCCC2,i
O=C(c1ccccc1Cl)N1CCCC(c2nn(-c3cccc(Cl)c3)c(=O)[nH]2)C1 (stereo not given),i
O=C1NCc2ccccc2CC12CCN(Cc1cc(F)ccc1F)CC2,0%
COc1ccc2[nH]c3c(c2c1)CCN(C)C31CCN(C(=O)c2cnccc2C)CC1,i

# Assay outcomes from PubChem.
